Data from PubChem BioAssay (EPA / NIEHS).
Inconclusive results are not listed. Calls of active or inactive are those of the source. How the source made its calls: active means hit-call score of the fitted dose curve at least 0.9, where 1 is the maximum; inconclusive means response in the unintended direction; inactive means score below 0.9.

Experiment: ACEA_ER_AUC_viability: ACEA Biosciences xCELLigence Real-Time Cell Analysis on Estrogen Receptor Agonism for Viability (AID 2283782);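 further: continuous compound exposure with impedance area under curve over 80 h; hit means loss of impedance signal meaning reduced cell growth or viability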
Outline: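 T-47D; phenol red-free RPMI1640 + 10% CS-FBS; 8 conc., 1:4 serial, max 100 uM final, ≤0.5% DMSO; n = 2; continuous exposure; impedance monitored to 80 h post-dose; AUC vs DMSO.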
With CCOC(=O)[C@H](C)O the outcome was “inactive”.
For O=S(=O)(O)c1ccc2cc(O)c(S(=O)(=O)O)cc2c1, the AC50 was 50 µM (active).
For CCCCCCCC(C)=O, the outcome was “inactive”.
For C=CCCCCCCCCC(=O)OCCCC, the AC50 was 50 µM (active).
In the case of OCCCS, the AC50 is reported as 44.4 µM (active).
In the case of CC(C)C1=CC2=CC[C@@H]3[C@](C)(CCC[C@@]3(C)C(=O)O)[C@H]2CC1, the outcome is reported as “inactive”.
In the case of C=CCOCC(O)CCl (centres undefined), the outcome is reported as “inactive”.
With O=[N+]([O-])c1ccc(CO)cc1 the outcome was “inactive”.
For CC1(C)[C@H]2CC[C@]1(C)C(=O)C2, the outcome was “inactive”.
With CC(C)C(=O)C(C)C the AC50 was 19.7 µM (active).
In the case of CCCCCCCCC(=O)OCC, the AC50 is reported as 50 µM (active).
For CNC(=S)N(C)C, the outcome was “inactive”.
With Nc1cccc(C(F)(F)F)c1 the outcome was “inactive”.
With O=C1C=CC(=O)O1 the outcome was “inactive”.
In the case of CCc1nccnc1C, the outcome is reported as “inactive”.
For CCc1c(C(=O)O)c(=O)cnn1-c1ccc(Cl)cc1, the AC50 was 31.4 µM (active).
With CC(=O)OC1C2(C)CCC(C2)C1(C)C (centres undefined) the outcome was “inactive”.
For CCO[Si](CCCN=C=O)(OCC)OCC, the outcome was “inactive”.
For CCCNC(=O)NS(=O)(=O)c1ccc(Cl)cc1, the outcome was “inactive”.
In the case of Cc1ccc(N)c([N+](=O)[O-])c1, the outcome is reported as “inactive”.
For CC(C)=CCCC(C)C=O (centres undefined), the AC50 was 11.9 µM (active).
In the case of CC(C)(C)C1CCCCC1=O (centres undefined), the AC50 is reported as 24.8 µM (active).
In the case of CC1(C)S[C@@H]2[C@H](NC(=O)COc3ccccc3)C(=O)N2[C@H]1C(=O)O, the outcome is reported as “inactive”.
In the case of CC(=O)OCCC1CCCCC1, the outcome is reported as “inactive”.
In the case of O=Nc1ccc(O)cc1, the outcome is reported as “inactive”.
For CC(C)=CCC/C(C)=C\C#N, the outcome was “inactive”.
For OCCc1ccncc1, the outcome was “inactive”.
In the case of CCCCCCCCCCC=CC#N, the AC50 is reported as 50 µM (active).
With FC(F)(F)C(=NOCC1OCCO1)c1ccc(Cl)cc1 the AC50 was 74.9 µM (active).
For CC(CC=O)CCCC(C)(C)O (centres undefined), the outcome was “inactive”.
In the case of C=CC(C)(CCC=C(C)C)OC(=O)CC(C)C (centres undefined), the outcome is reported as “inactive”.
In the case of Cn1c(=O)[nH]c2ncn(C)c2c1=O, the outcome is reported as “inactive”.
With Cc1ccc2oc(=O)ccc2c1 the outcome was “inactive”.
In the case of CC(C)CCCC(C)CC=O (centres undefined), the outcome is reported as “inactive”.
With CCCCCCCCCCc1ccccc1 the AC50 was 26.2 µM (active).
With CCCC(=O)OCc1ccccc1 the outcome was “inactive”.
With O=C1CCC(=O)N1Cl the outcome was “inactive”.
In the case of CCCCCC(C)O (centres undefined), the outcome is reported as “inactive”.
For CCCCCCCCc1ccc(Nc2ccc(CCCCCCCC)cc2)cc1, the outcome was “inactive”.
